The results in this text go back to PubChem BioAssay (NCI).

Molecules are shown by their SMILES. The panel holds about 83,000 compounds, 20% with a hit somewhere; the sample as a whole holds those more often.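 Percent growth is the endpoint: 0 to 100 indicates growth inhibition (40 means 60% inhibition), 0 means no net growth, and negative values indicate cell death.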 A number with no mark means an inactive call. Activity calls are given as the source filed them.

In this experiment the test system is OVCAR-4 ovarian. The experiment in a line: NCI-60 one-dose screen, 48 h (100 = growth as untreated, 0 = no growth, -100 = all killed). The following applies: 10 µM unless noted. The procedure:
Growth inhibition of the OVCAR-4 human tumor cell line is measured as a screen for anti-cancer activity. Cells are grown in 96 well plates and exposed to the test compound for 48 hours. Compounds are tested at a single concentration, which is 10^-5 M for most compounds. The reported endpoint is percent growth (GI% or GIPRCNT), where numbers from 0 - 100% represent growth inhibition, and numbers from -100% - 0 represent cell death. For example, a value of 40 represents 60% growth inhibition. A value of 0 means no net growth occurred over the course of the experiment. A value of -40 indicates 40% of cells at the beginning of the experiment died by the end of the experiment. A value of -100 means all cells are dead at the end of the experiment.
NCI-60 Human Tumor Cell Lines Screen was performed using the standard one-dose NCI protocol, which is described in more detail at https://dtp.cancer.gov/discovery_development/nci-60/default.htm.
Compounds with GIPRCNT values below 10 were considered active. Activity score was based on GIPRCNT using the following formula: […]
Score is 0 for GIPRCNT values of 100 or above, 50 for GIPRCNT values of 0, and 100 for GIPRCNT values of -100.
In the case of `CN(C)c1nc(-c2cccs2)n2nc(-c3ccco3)cc2n1`, the growth was 74.6%.
In the case of `C/C(=N\Nc1ccc([N+](=O)[O-])cn1)c1ccc(N)cc1` it was 100%; in that of `CC(=O)C1CCC2C3CC(C)=C4CC(O)CCC4(C)C3CCC12C` (stereo not given), 93.4%.
For `COc1ccccc1CNCCCN1C(=O)c2ccc3c4c(ccc(c24)C1=O)C(=O)N(CCCOCCCCOCCCN)C3=O`, the growth was -97.1% (active).
In the case of `COc1ccc(C(=O)N2N=C(c3ccc(F)cc3)CC2c2cn(-c3ccccc3)nc2-c2ccccc2)cc1` (stereo not given) it was 68.2%; in that of `COc1cc(/C=N/NC(=O)Cn2c(-c3ccc(C)o3)nc3ccccc32)ccc1OCc1ccccc1`, 90%; in that of `CC(C)(C)[Si](C)(C)OC1[C@@H](O[Si](C)(C)C(C)(C)C)[C@@H](CNC(=O)NC(=O)NC(=O)CCl)O[C@H]1n1cnc2c(NC(=O)Nc3ccccc3)ncnc21` (stereo not given in full), 58.1%.
In the case of `c1ccc(-c2ccc(-c3ccccc3)[nH]2)cc1`, the growth was 75.8%.
Next, `O=C(c1ccccc1)C1OC1C(=O)c1ccccc1` (stereo not given): 60.1%.
With `O=S(=O)(Cc1ccc(Cl)cc1Cl)c1ccc(Cl)cc1`, the growth is 69.5%.
In the case of `C=C1C[C@@]2(C)C(CC[C@]3(C)C2CC=C2C4CC(C)(C)C[C@@H](OC(=O)/C(C)=C\C)[C@]4(C(=O)O)CC[C@]23C)C(C)(C)C1=O` (stereo not given in full) it was 39.4%; in that of `COc1cc(C2CC(c3ccccc3)=NN2C=O)ccc1Oc1ccnc2cc(Cl)ccc12` (stereo not given), 35%; in that of `c1csc(-c2cnc3nonc3n2)c1`, 89.5%.
In the case of `C=CCOC(=O)C1=C(C)NC2=C(C(=O)CC(C)(C)C2)C1c1ccc(OC)cc1` (stereo not given) it was 110%; in that of `C=C(C)[C@@H]1CC[C@]2(C(=O)O)CC[C@]3(C)[C@H](CC[C@@H]4[C@@]5(C)C[C@@H](CC#Cc6ccc(C(C)=O)s6)[C@H](O)C(C)(C)[C@@H]5CC[C@]43C)[C@@H]12`, 33.6%; in that of `COc1ccc2c(c1)sc1nc(-c3ccccc3)c(-c3cccc4ccccc34)n12`, 65%.
Next, `CCOC(=O)C1C(=O)C=C(c2ccccc2)CC1c1sc(N(C)Cc2ccccc2)nc1Cl` (stereo not given): 90.7%.
Regarding `O=C(Nc1ccc([N+](=O)[O-])cc1)c1cc2ccccc2cc1O`, the growth is 1.96% (active).
Next, `O=C(c1ccccc1)c1cccc(C(Br)Br)c1`: 95.4%.
As for `COc1ccc(-c2ccc(-c3ccc(C(=N)N)s3)s2)cc1`, the growth is -56.4% (active).
`COc1ccc2nc3ccccc3c(NCc3ccc(Cl)cc3)c2c1`: the growth was 24.5%.
In the case of `O=C(CCCCCCN1CC(=O)N2[C@@H](c3ccc(Cl)c(Cl)c3)c3[nH]c4ccccc4c3C[C@H]2C1=O)NO` it was 45.6%.
Next, `CN1C(=O)N(C)C2C1NN=c1s/c(=C\c3ccc(Br)cc3)c(=O)n12` (stereo not given): 61.6%; `Clc1ccc(-c2cnc3c(-c4ccnc(N5CCNCC5)c4)cnn3c2)cc1`: -60.9% (active).
In the case of `Cc1ccccc1C1CC(=O)c2ccccc2C1C` (stereo not given) it was 101%; in that of `O=C1C(Cl)=C(Nc2cccc3ccccc23)C(=O)c2ccccc21`, 58.6%.
As for `CC(=O)Cc1ccccn1`, the growth was 106%.
Next, `CC(C)(C)c1nn(-c2ccccc2)c2c1C(=O)CSC(c1ccccc1Cl)N2` (stereo not given): 72.5%; `O=C1OCC2=C1C(c1ccccc1)c1cc3c(cc1N2CCO)CCC3` (stereo not given): 30%.
Next, `COc1ccccc1-[n+]1cc(-c2ccc(-c3ccccc3)cc2)n2c1CCCCC2`: 20.2%.
Next, `O=C(/C=C/c1ccco1)c1ccccc1O`: 106%; `CC(C)CCSc1nc(-c2ccc(F)cc2)c(C#N)c(N2CCN(C)CC2)n1`: 96.7%.
`CCCCCCCCCCCCCCCC1=NC(C)(C)CN1C(C)C`: the growth is 24.3%.
Next, `Nc1nc(NC2CC2)cc(-c2cccc(Cl)c2Cl)n1`: 73.4%; `N/C(=N\O)c1ncc(-c2ccc(C(F)(F)F)cc2)c(NC2CCCCCC2)n1`: -6.06% [100 µM] (active); `CC(C)[C@@H]1C=C2CC[C@H]3[C@](C)(CN)CCC[C@]3(C)[C@H]2CC1`: 77.3%.
For the compound `COc1cc2ncnc(Nc3ccc(S(=O)(=O)Nc4cc(C)on4)cc3)c2cc1OCCCN1CCN(c2ccc([N+](=O)[O-])cc2)CC1`, the growth is 111%.
Next, `O=C(CSc1nnc(Cc2ccccc2Nc2c(Cl)cccc2Cl)n1-c1ccccc1)N1N=C(c2ccc3ccccc3c2)CC1c1ccc(Cl)cc1` (stereo not given): 88.7%.
Next, `O=c1nc(-c2ccccc2)c2cc(-c3ccc(N4CCOCC4)cc3)ccc2[nH]1`: 91%; `COc1cc(CN2CCC(N3CCCC3=O)c3ccccc32)cc(OC)c1OC` (stereo not given): 41.3%.
